According to PubChem BioAssay (NCI):
The panel holds about 79,000 compounds, 15% with a hit somewhere; the sample as a whole holds those more often. The source made the active and inactive calls. Cut-off read from the data, not from the text of the source: active = growth inhibition above about 70%; inactive = the rest.

Columns and labels:
[1] = NCI Yeast Anticancer Drug Screen. Data for the rad50 strain (AID 155);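 note: 0% = growth of vehicle-only cultures of the same strain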; details: S. cerevisiae rad50 strain growth inhibition, active compounds read high
Outline: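 Relative growth inhibition (compound vs vehicle) was measured in yeast with a defined repair-gene alteration.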

[2] = NCI Yeast Anticancer Drug Screen. Data for the mec2-1 strain (AID 157); details: S. cerevisiae mec2-1 strain, active compounds read high
Outline: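 Compounds were applied to mec2-1 yeast cells. Their growth was then compared with that of vehicle-treated cultures to give growth inhibition.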

[3] = NCI Yeast Anticancer Drug Screen. Data for the sgs1 mgt1 strain (AID 161);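 note: 0% = growth of cultures given vehicle only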; details: S. cerevisiae sgs1 mgt1 strain, active compounds read high
Outline: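 Percent growth inhibition was derived by comparing compound-exposed mutant yeast with vehicle-exposed cultures. The strain carries alterations in DNA damage repair.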

[4] = NCI Yeast Anticancer Drug Screen. Data for the cln2 rad14 strain (AID 165);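 note: 0% = growth equal to vehicle treated cultures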; details: S. cerevisiae cln2 rad14 strain, active compounds read high
Outline: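 Strain: cln2 rad14 yeast, altered in cell cycle control and DNA damage repair. Read-out: growth inhibition vs vehicle.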

[5] = NCI Yeast Anticancer Drug Screen. Data for the bub3 strain (AID 167); details: S. cerevisiae bub3 mutant strain, active compounds read high
Outline: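 Screening used yeast with an engineered genetic alteration affecting cell cycle control. Compound-exposed cultures were compared with vehicle cultures, and reduced growth was taken as inhibition.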

[6] = NCI Yeast Anticancer Drug Screen. Data for the mlh1 rad18 strain (AID 175); details: S. cerevisiae mlh1 rad18 strain growth inhibition, active compounds read high
Outline: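 A repair-deficient yeast strain is exposed to test compound, and growth is scored relative to vehicle-treated controls.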

[7] = at 5.0 µM (retest, dose inferred, filed as 0.5)
[8] = at 50.0 µM (retest, dose inferred, filed as 5.0)

Measured: growth inhibition

O=[N+]([O-])/C(Cl)=C/C(=C1/Nc2ccccc2O1)[N+](=O)[O-]
active: [1]; [8] 87% | [1]; at 50.0 µM 79.9% | [3]; at 50.0 µM 72.5% | [5]; at 50.0 µM 71.2% | [6]; [8] 75%
inactive: [1]; [7] 17% | [2]; [7] -11% | [2]; [8] 47% | [2]; at 50.0 µM 65.6% | [3]; [7] -14% | [3]; [8] 48% | [4]; [7] -12% | [4]; [8] 47% | [4]; at 50.0 µM 65.4% | [5]; [7] -15% | [5]; [8] 53% | [6]; [7] 17% | [6]; at 50.0 µM 69%

CC1=C(C(=O)Nc2ccc([N+](=O)[O-])cc2)C(c2ccccc2F)C(C(=O)Nc2ccc([N+](=O)[O-])cc2)=C(C)N1
active: [2]; at 50.0 µM 74.3%
inactive: [1]; [7] 19% | [1]; [8] 19% | [1]; at 50.0 µM 56.4% | [2]; [7] 5% | [2]; [8] 5% | [3]; [7] 2% | [3]; [8] 2% | [3]; at 50.0 µM 52% | [4]; [7] 6% | [4]; [8] 6% | [4]; at 50.0 µM 64% | [5]; [7] -1% | [5]; [8] -1% | [5]; at 50.0 µM 60% | [6]; [7] -2% | [6]; [8] -2% | [6]; at 50.0 µM 28.1%

Cc1ccc(NC(=O)CSC(N)=O)cc1C
inactive: [1]; [7] 4% | [1]; [8] 22% | [2]; [7] 1% | [2]; [8] 40% | [3]; [7] 1% | [3]; [8] 30% | [4]; [7] 1% | [4]; [8] 9% | [4]; at 50.0 µM 58.5% | [5]; [7] 5% | [5]; [8] 69% | [6]; [7] 8% | [6]; [8] 20%
active: [1]; at 50.0 µM 81.5% | [2]; at 50.0 µM 70.1% | [3]; at 50.0 µM 87.3% | [5]; at 50.0 µM 86.2% | [6]; at 50.0 µM 72%

CC1=C(C(=O)NCc2ccccc2)C(c2ccccc2[N+](=O)[O-])C(C(=O)NCc2ccccc2)=C(C)N1
inactive: [1]; [7] 16% | [1]; [8] 16% | [2]; [7] 9% | [2]; [8] 9% | [3]; [7] -2% | [3]; [8] -2% | [4]; [7] -4% | [4]; [8] -4% | [4]; at 50.0 µM 62.9% | [5]; [7] 15% | [5]; [8] 15% | [6]; [7] 4% | [6]; [8] 4%
active: [1]; at 50.0 µM 71% | [2]; at 50.0 µM 84.2% | [3]; at 50.0 µM 81.4% | [5]; at 50.0 µM 81.1% | [6]; at 50.0 µM 77.6%

S=C(Nc1ccccc1)SCc1ccc(Cl)cc1
active: [1]; [8] 96% | [1]; at 50.0 µM 90.6% | [2]; [8] 98% | [3]; [8] 96% | [3]; at 50.0 µM 84.7% | [4]; [8] 96% | [5]; [8] 97% | [5]; at 50.0 µM 86.4% | [6]; [8] 97% | [6]; at 50.0 µM 85.5%
inactive: [1]; [7] 1% | [2]; [7] -6% | [2]; at 50.0 µM 67.2% | [3]; [7] 1% | [4]; [7] -6% | [4]; at 50.0 µM 38.5% | [5]; [7] -5% | [6]; [7] -7%

CCC1CN2CCc3cc(OC)c(OC)cc3C2CC1CC1c2cc(OC)c(OC)cc2CCN1C(=O)C(Cc1c[nH]c2ccccc12)NC(=O)OC(C)(C)C (stereo not given)
active: [1]; [8] 97% | [1]; at 50.0 µM 96.8% | [2]; [8] 98% | [2]; at 50.0 µM 88.3% | [4]; [8] 98% | [4]; at 50.0 µM 93.5% | [5]; [8] 98% | [6]; [8] 98% | [6]; at 50.0 µM 93.8%
inactive: [1]; [7] -4% | [2]; [7] -6% | [3]; [7] -5% | [3]; [8] 49% | [3]; at 50.0 µM 53% | [4]; [7] -13% | [5]; [7] -5% | [5]; at 50.0 µM 59.5% | [6]; [7] -3%

COC(=O)CNC(=O)C(F)(F)F
inactive: [1]; [7] -160% | [1]; [8] -152% | [2]; [7] -47% | [2]; [8] -49% | [2]; at 50.0 µM 68.1% | [3]; [7] -61% | [3]; [8] -58% | [4]; [7] -61% | [4]; [8] -66% | [5]; [7] -65% | [5]; [8] -73% | [5]; at 50.0 µM 59.1% | [6]; [7] -141% | [6]; [8] -111%
active: [1]; at 50.0 µM 81.8% | [3]; at 50.0 µM 71.7% | [4]; at 50.0 µM 75.6% | [6]; at 50.0 µM 80.5%

COc1c2c(cc3ccc(=O)oc13)C(Cl)C(Cl)O2 (stereo not given)
inactive: [1]; [7] 7% | [2]; [7] 4% | [3]; [7] 10% | [4]; [7] -16% | [4]; at 50.0 µM 18.9% | [5]; [7] 9% | [6]; [7] 14%
active: [1]; [8] 97% | [1]; at 50.0 µM 77.7% | [2]; [8] 98% | [2]; at 50.0 µM 84.8% | [3]; [8] 98% | [3]; at 50.0 µM 92.8% | [4]; [8] 97% | [5]; [8] 98% | [5]; at 50.0 µM 91.2% | [6]; [8] 97% | [6]; at 50.0 µM 97.7%

c1ccc2c(c1)Sc1nccc3ccnc-2c13
active: [1]; [7] 92% | [1]; [8] 95% | [1]; at 50.0 µM 82.3% | [2]; [8] 93% | [2]; at 50.0 µM 79.3% | [3]; [8] 92% | [3]; at 50.0 µM 80.7% | [4]; [8] 88% | [4]; at 50.0 µM 72.8% | [5]; [8] 92% | [5]; at 50.0 µM 79.7% | [6]; [8] 91% | [6]; at 50.0 µM 79.2%
inactive: [2]; [7] 28% | [3]; [7] 23% | [4]; [7] 10% | [5]; [7] 25% | [6]; [7] 50%

O=C(N/C(=C\c1ccc([N+](=O)[O-])cc1)c1nc2ccccc2s1)c1ccccc1
active: [1]; [8] 73% | [2]; at 50.0 µM 76.2% | [3]; [8] 72% | [5]; [8] 83% | [5]; at 50.0 µM 80.3% | [6]; at 50.0 µM 72.5%
inactive: [1]; [7] 3% | [1]; at 50.0 µM 24.8% | [2]; [7] 1% | [2]; [8] 69% | [3]; [7] -1% | [3]; at 50.0 µM 54.4% | [4]; [7] -2% | [4]; [8] 25% | [4]; at 50.0 µM 20% | [5]; [7] 4% | [6]; [7] 2% | [6]; [8] 55%
